Source: PubChem BioAssay AID1159580 (chemical genetic matrix, 2015)
About 2,000 (36%) of roughly 5,500 compounds were called active. About 18% were inconclusive and are not listed. Rule as the data show it: active = normalized growth mostly below about 0.91 (no sharp cut-off); inconclusive = no clear call, values can overlap the other calls; inactive = mostly above about 0.92. The list shows a part of the results.

Test: chemical genetic growth profiling, strain panel (AID 1159580);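 also: tested at 20 µM; growth read once vehicle control cultures reached saturation at 30 °C; 1 = growth at the plate median or of vehicle wells; lower values mean less growth of the strain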
Conditions: S. cerevisiae deletion strains, growth OD

Measured: normalized growth

CC(=O)Oc1ccc2c(c1)CCC1C2CCC2(C)C1CC(OC(C)=O)C2OC(C)=O (stereo unspecified)
active: locus YPL106C, strain sse1, active compounds read low 0.831
inactive: locus YAL021C, strain ccr4, active compounds read low 0.948 | locus YAL026C, strain drs2, active compounds read low 1.01 | locus YAL030W, strain snc1, active compounds read low 0.97 | locus YBL061C, strain skt5, active compounds read low 0.997 | locus YBR009C, strain hhf1, active compounds read low 0.985 | locus YBR023C, strain chs3, active compounds read low 0.983 | locus YBR171W, strain sec66, active compounds read low 1 | locus YBR231C, strain swc5, active compounds read low 0.982 | locus YBR279W, strain paf1, active compounds read low 0.987 | locus YCL011C, strain gbp2, active compounds read low 0.994 | locus YCL016C, strain dcc1, active compounds read low 0.978 | locus YCL069W, strain vba3, active compounds read low 0.993 | locus YCR088W, strain abp1, active compounds read low 0.992 | locus YDL005C, strain med2, active compounds read low 0.987 | locus YDL040C, strain nat1, active compounds read low 0.975 | locus YDR001C, strain nth1, active compounds read low 1.01 | locus YDR069C, strain doa4, active compounds read low 0.954 | locus YDR137W, strain rgp1, active compounds read low 0.925 | locus YDR159W, strain sac3, active compounds read low 0.902 | locus YDR195W, strain ref2 0.992 | locus YDR297W, strain sur2, active compounds read low 0.988 | locus YDR334W, strain swr1, active compounds read low 0.987 | locus YDR335W, strain msn5, active compounds read low 1.01 | locus YDR392W, strain spt3, active compounds read low 0.856 | locus YEL003W, strain gim4, active compounds read low 0.986 | locus YEL037C, strain rad23, active compounds read low 1.02 | locus YEL061C, strain CIN8 (second series), active compounds read low 1.01 | locus YER015W, strain faa2, active compounds read low 0.985 | locus YER016W, strain bim1, active compounds read low 0.973 | locus YER111C, strain swi4, active compounds read low 0.994 | locus YER155C, strain BEM2 (second series), active compounds read low 1 | locus YFR010W, strain ubp6, active compounds read low 0.997 | locus YGL167C, strain pmr1, active compounds read low 0.98 | locus YGL173C, strain kem1, active compounds read low 0.99 | locus YGL227W, strain vid30, active compounds read low 0.995 | locus YGL240W, strain doc1, active compounds read low 0.935 | locus YGL253W, strain hxk2, active compounds read low 0.997 | locus YHR013C, strain ard1, active compounds read low 0.961 | locus YHR027C, strain rpn1, active compounds read low 0.987 | locus YHR142W, strain chs7, active compounds read low 0.968 | locus YJL092W, strain hpr5, active compounds read low 1.01 | locus YJL095W, strain BCK1 (second series), active compounds read low 0.984 | locus YJL115W, strain asf1, active compounds read low 1.01 | locus YJL129C, strain trk1, active compounds read low 0.967 | locus YJL154C, strain vps35, active compounds read low 0.985 | locus YJL164C, strain tpk1, active compounds read low 0.952 | locus YJL166W, strain qcr8, active compounds read low 0.987 | locus YJL187C, strain SWE1, active compounds read low 0.99 | locus YKL160W, strain elf1, active compounds read low 0.962 | locus YKR026C, strain gcn3, active compounds read low 1.01 | locus YKR091W, strain srl3, active compounds read low 0.988 | locus YLL001W, strain dnm1, active compounds read low 1 | locus YLL026W, active compounds read low 0.964 | locus YLL041C, strain sdh2, active compounds read low 0.999 | locus YLR027C, strain aat2, active compounds read low 0.995 | locus YLR221C, strain rsa3, active compounds read low 0.978 | locus YLR258W, strain gsy2, active compounds read low 0.988 | locus YLR262C, strain YPT6 (second series), active compounds read low 0.877 | locus YLR320W, strain mms22, active compounds read low 0.943 | locus YLR342W, strain FKS1, active compounds read low 0.971 | locus YLR357W, strain rsc2, active compounds read low 0.952 | locus YLR370C, strain arc18, active compounds read low 0.989 | locus YLR384C, strain iki3, active compounds read low 0.983 | locus YML120C, strain ndi1, active compounds read low 0.997 | locus YMR058W, strain fet3, active compounds read low 1 | locus YMR125W, strain sto1, active compounds read low 1 | locus YMR129W, active compounds read low 0.995 | locus YMR205C, strain PFK2, active compounds read low 0.972 | locus YMR231W, strain pep5, active compounds read low 0.996 | locus YNL071W, strain lat1, active compounds read low 0.962 | locus YNL209W, strain ssb2, active compounds read low 0.976 | locus YNL248C, strain rpa49, active compounds read low 0.991 | locus YNL322C, strain KRE1 (second series), active compounds read low 0.966 | locus YNR049C, strain mso1, active compounds read low 1 | locus YOR001W, strain rrp6, active compounds read low 0.983 | locus YOR070C, strain gyp1, active compounds read low 0.995 | locus YOR080W, strain dia2, active compounds read low 0.987 | locus YOR083W, strain WHI5, active compounds read low 0.952 | locus YOR106W, strain vam3, active compounds read low 0.954 | locus YOR265W, strain rbl2, active compounds read low 0.996 | locus YOR270C, strain vph1, active compounds read low 0.925 | locus YOR290C, strain snf2, active compounds read low 0.97 | locus YPL051W, strain arl3, active compounds read low 0.967 | locus YPL078C, strain atp4, active compounds read low 0.987 | locus YPL240C, strain hsp82, active compounds read low 0.995
